Measured values published in the supplement of paper PMC6555819.

Experiments:
Test in all cases: PBM binding z-score (relative to random genomic background probes); higher = stronger binding; sequences stand for … in GC…GCGATTGACAGCGTAGAATGAAGG
[1] = test system: FXR:RXRa (NR concentration 270 nM, RXRa partner concentration 90 nM)
Outline: (§1)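 Ligand-free nuclear receptor dimers were applied to custom Agilent 4×180K protein-binding microarrays whose double-stranded probes carried direct-repeat seeds, single-nucleotide variants, half-site ablations and random human genomic background sequences in 34-nt variable regions. Incubation lasted 1 h. Binding z-scores were computed against the random background probes from regression-normalized fluorescence.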

[2] = test system: LXRa:RXRa (NR concentration 270 nM, RXRa partner concentration 90 nM)
Outline: as §1

[3] = test system: LXRa homodimer (NR concentration 270 nM)
Outline: as §1

[4] = test system: LXRb:RXRa (NR concentration 270 nM, RXRa partner concentration 90 nM)
Outline: as §1

[5] = test system: LXRb homodimer (NR concentration 270 nM)
Outline: as §1

[6] = test system: PPARa:RXRa (NR concentration 270 nM, RXRa partner concentration 90 nM)
Outline: as §1

[7] = test system: PPARg:RXRa (NR concentration 180 nM, RXRa partner concentration 90 nM)
Outline: as §1

[8] = test system: PPARg:RXRa 270nM:90nM, anti-RXR (NR concentration 270 nM, RXRa partner concentration 90 nM)
Outline: as §1

[9] = test system: PPARg:RXRa 30nM:10nM, anti-RXR (NR concentration 30 nM, RXRa partner concentration 10 nM)
Outline: as §1

[10] = test system: PPARg:RXRa 90nM:30nM, anti-RXR (NR concentration 90 nM, RXRa partner concentration 30 nM)
Outline: as §1

[11] = test system: PPARg:RXRa DBDmut IVT, anti-RXR (DBD mutation: RXRa K156A/R161A, NR concentration 270 nM, RXRa partner concentration 90 nM)
Outline: as §1

[12] = test system: PPARg:RXRa IVT, anti-PPARg (NR concentration 270 nM, RXRa partner concentration 90 nM)
Outline: as §1

[13] = test system: PPARg DBDmut:RXRa IVT, anti-PPARg (DBD mutation: PPARg1 K132A/R137A, NR concentration 270 nM, RXRa partner concentration 90 nM)
Outline: as §1

[14] = test system: PPARg DBDmut IVT, anti-PPARg (DBD mutation: PPARg1 K132A/R137A, NR concentration 270 nM)
Outline: as §1

[15] = test system: PPARg homodimer (NR concentration 180 nM)
Outline: as §1

[16] = test system: PXR:RXRa (NR concentration 270 nM, RXRa partner concentration 90 nM)
Outline: as §1

[17] = test system: PXR homodimer (NR concentration 270 nM)
Outline: as §1

[18] = test system: RARa:RXR (NR concentration 270 nM, RXRa partner concentration 90 nM)
Outline: as §1

[19] = test system: RARa homodimer (NR concentration 270 nM)
Outline: as §1

[20] = test system: RARb:RXRa (NR concentration 270 nM, RXRa partner concentration 90 nM)
Outline: as §1

Sequence	PBM binding z-score [1]	PBM binding z-score [2]	PBM binding z-score [3]	PBM binding z-score [4]	PBM binding z-score [5]	PBM binding z-score [6]	PBM binding z-score [7]	PBM binding z-score [8]	PBM binding z-score [9]	PBM binding z-score [10]	PBM binding z-score [11]	PBM binding z-score [12]	PBM binding z-score [13]	PBM binding z-score [14]	PBM binding z-score [15]	PBM binding z-score [16]	PBM binding z-score [17]	PBM binding z-score [18]	PBM binding z-score [19]	PBM binding z-score [20]
CAAACTAGGTCACGAAAGGTCAAAGTAGAATGAC	7.59	8.11	8.28	7.19	2.72	6.77	10.6	8.55	6.87	8.89	8.54	9.02	2.85	3.25	6.18	6.93	2.94	7.51	4.51	5.71
CAAACTAGGTCACAGAGGTCATAGTCCGTGCGTA	6.73	6.13	6.94	5.6	1.6	6.22	10	8	7.14	7.77	8.64	9.13	4.61	1.67	6.77	6.52	12.2	7.31	3.54	5.27
CGTCCAAGGTCAATGCTAGGTCAGTGACAGCATT	6.74	5.78	2.73	4.19	1.14	5.31	4.11	4.64	1.38	3.44	3.59	4.07	0.933	0.0917	5.74	4.98	1.04	6.17	2.41	5.26
ACTAGCAGCCCAAGGGTCACTCAAGATTAGTCCG	2.27	2.63	0.353	2.75	-0.34	3.14	2.69	3.61	1.43	3.21	-0.509	1.13	-0.437	-0.614	1.34	2.97	0.208	3.58	0.48	3.27
CCTTACGGGTCACTCCAGGTTATAGCATCGGAGT	4.9	7.65	1.97	5.36	0.226	4.64	3.53	3.74	1.18	2.57	2.98	3.86	-0.0737	-0.285	1.64	4.79	0.216	3.49	0.27	3.6
CGAACTAGGTAATCCAGGACAGTGAATACATTGA	-0.0818	-0.39	-0.012	-0.349	-0.454	1.23	1.56	0.982	0.536	0.507	5.67	4.69	0.81	0.796	0.0161	-0.34	-0.311	-0.156	0.04	0.0507
CCTGCTGGGCCAAAAAGGTCATTGATGCCGATAA	3.7	4.03	2.82	4.04	0.015	4.34	1.24	2.72	0.205	1.65	0.633	1.32	-0.602	-0.914	3.24	4.99	3.34	5.41	0.138	3.89
GCTATCAGTTGAAAGGGCAACCGAATGATTCTCG	0.0237	0.591	0.000257	0.46	-0.626	1.99	1.65	2.77	1.35	2.69	0.18	0.3	-0.111	-0.549	0.562	0.584	-0.393	1.25	-0.381	2.07
